The record followed here is article PMC9911399, “Two distinct binding modes provide the RNA-binding protein RbFox with extraordinary sequence specificity”.

The chains are these.
T1: RBFOX1 RRM (Homo sapiens, UniProt Q9NWB1 109-208)
T1 sequence: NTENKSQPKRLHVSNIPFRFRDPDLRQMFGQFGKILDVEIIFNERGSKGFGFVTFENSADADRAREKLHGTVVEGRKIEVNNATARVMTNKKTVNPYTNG

B1: UGUCCGA (DNA:RNA)
RNA: GGGAGACCGGAAUUCAGAUUGUCCUGUCCGAUUAAAUCCCGUCGUAGCCACCA
DNA 1: CAATCTGAATTCCGGTCTCCC
DNA 2: TGGTGGCTACGACGGGATT
B2: CCAGGCU (DNA:RNA)
RNA: GGGAGACCGGAAUUCAGAUUGUCCCCAGGCUUUAAAUCCCGUCGUAGCCACCA
DNA 1: CAATCTGAATTCCGGTCTCCC
DNA 2: TGGTGGCTACGACGGGATT
B3: UAGUUGG (DNA:RNA)
RNA: B1 RNA with G26A, U27G, C28U, C29U, A31G
DNA 1: CAATCTGAATTCCGGTCTCCC
DNA 2: TGGTGGCTACGACGGGATT
B4: CCAAUAG (DNA:RNA)
RNA: B2 RNA with G28A, G29U, C30A, U31G
DNA 1: CAATCTGAATTCCGGTCTCCC
DNA 2: TGGTGGCTACGACGGGATT
B5: UCAAGAG (DNA:RNA)
RNA: B2 RNA with C25U, G28A, C30A, U31G
DNA 1: CAATCTGAATTCCGGTCTCCC
DNA 2: TGGTGGCTACGACGGGATT
B6: GUUUUAG (DNA:RNA)
RNA: B1 RNA with U25G, G26U, C28U, C29U, G30A, A31G
DNA 1: CAATCTGAATTCCGGTCTCCC
DNA 2: TGGTGGCTACGACGGGATT
B7: GCGGAGC (DNA:RNA)
RNA: B2 RNA with C25G, A27G, G29A, C30G, U31C
DNA 1: CAATCTGAATTCCGGTCTCCC
DNA 2: TGGTGGCTACGACGGGATT
B8: CCUUACC (DNA:RNA)
RNA: B2 RNA with A27U, G28U, G29A, U31C
DNA 1: CAATCTGAATTCCGGTCTCCC
DNA 2: TGGTGGCTACGACGGGATT
B9: CCGUAGA (DNA:RNA)
RNA: B2 RNA with A27G, G28U, G29A, C30G, U31A
DNA 1: CAATCTGAATTCCGGTCTCCC
DNA 2: TGGTGGCTACGACGGGATT
B10: UUGCCUG (DNA:RNA)
RNA: B1 RNA with G26U, U27G, G30U, A31G
DNA 1: CAATCTGAATTCCGGTCTCCC
DNA 2: TGGTGGCTACGACGGGATT
B11: UGUGCCG (DNA:RNA)
RNA: B1 RNA with C28G, G30C, A31G
DNA 1: CAATCTGAATTCCGGTCTCCC
DNA 2: TGGTGGCTACGACGGGATT
B12: UGUCCCG (DNA:RNA)
RNA: B1 RNA with G30C, A31G
DNA 1: CAATCTGAATTCCGGTCTCCC
DNA 2: TGGTGGCTACGACGGGATT
B13: GUCCUGG (DNA:RNA)
RNA: B1 RNA with U25G, G26U, U27C, C29U, A31G
DNA 1: CAATCTGAATTCCGGTCTCCC
DNA 2: TGGTGGCTACGACGGGATT
B14: UGCUGGU (DNA:RNA)
RNA: B1 RNA with U27C, C28U, C29G, A31U
DNA 1: CAATCTGAATTCCGGTCTCCC
DNA 2: TGGTGGCTACGACGGGATT
B15: UGUAGCC (DNA:RNA)
RNA: B1 RNA with C28A, C29G, G30C, A31C
DNA 1: CAATCTGAATTCCGGTCTCCC
DNA 2: TGGTGGCTACGACGGGATT
B16: UGGUGCC (DNA:RNA)
RNA: B2 RNA with C25U, C26G, A27G, G28U, U31C
DNA 1: CAATCTGAATTCCGGTCTCCC
DNA 2: TGGTGGCTACGACGGGATT
B17: GUGCCUG (DNA:RNA)
RNA: B1 RNA with U25G, G26U, U27G, G30U, A31G
DNA 1: CAATCTGAATTCCGGTCTCCC
DNA 2: TGGTGGCTACGACGGGATT
B18: UGGUUCC (DNA:RNA)
RNA: B1 RNA with U27G, C28U, C29U, G30C, A31C
DNA 1: CAATCTGAATTCCGGTCTCCC
DNA 2: TGGTGGCTACGACGGGATT
B19: UGCCUGG (DNA:RNA)
RNA: B1 RNA with U27C, C29U, A31G
DNA 1: CAATCTGAATTCCGGTCTCCC
DNA 2: TGGTGGCTACGACGGGATT
B20: UGUUGCC (DNA:RNA)
RNA: B1 RNA with C28U, C29G, G30C, A31C
DNA 1: CAATCTGAATTCCGGTCTCCC
DNA 2: TGGTGGCTACGACGGGATT
B21: UGGUUCG (DNA:RNA)
RNA: B1 RNA with U27G, C28U, C29U, G30C, A31G
DNA 1: CAATCTGAATTCCGGTCTCCC
DNA 2: TGGTGGCTACGACGGGATT

Numbering of substitutions follows the chain as printed; changes in the protein carry UniProt numbers. Over roughly 16,000 sequences, “ka relative to ugcaugu” has its median near 0.0091; the highest 2% begin near 0.032. This excerpt belongs to a sample that is enriched for the highest values.

The target in this experiment is T1, RBFOX1 RRM. Nature of the experiment: EMSA; HiTS-Eq, 1 nM pool, 10 min; buffer printed only for the single-RNA assays: 10 mM Tris pH 7.5, 150 mM NaCl, 3.4 mM EDTA, 0.001% NP-40, 30 C. The conditions noted are these: tags: His6 N-terminal (pET28a); label: 5' 32P. The gist of the method: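 These values rest on relative association constants, computed from read-count changes of each RNA species versus the control reaction and normalised to the cognate motif. Reads came from free RNA recovered by 8% native PAGE after purified RbFox RRM (wild type or mutant) at increasing concentrations was equilibrated for 10 min in 50 µL with 1 nM of a 5′-radiolabelled pool with 7 randomized nucleotides and DNA-annealed flanks.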
On to B1, for which the binding signal was 0.0182 KA relative to UGCAUGU. For B2, the binding signal is 0.00926 KA relative to UGCAUGU. B3: the binding signal is 0.0164 KA relative to UGCAUGU. Turning to B4, the binding signal was 0.00034 KA relative to UGCAUGU. Turning to B5, the binding signal was 0.00877 KA relative to UGCAUGU. Take B6: the binding signal is 0.0145 KA relative to UGCAUGU. As to B7, the binding signal is 0.0117 KA relative to UGCAUGU. Consider B8, for which the binding signal is 0.00281 KA relative to UGCAUGU. B9: the binding signal is 0.00944 KA relative to UGCAUGU. The same measure for B10: 0.0452 KA relative to UGCAUGU; for B11: 0.0199 KA relative to UGCAUGU; for B12: 0.0122 KA relative to UGCAUGU. As for B13, the binding signal is 0.0183 KA relative to UGCAUGU. For the molecule B14, the binding signal was 0.028 KA relative to UGCAUGU. As to B15, the binding signal was 0.0129 KA relative to UGCAUGU. Next, B16: 0.0219 KA relative to UGCAUGU; B17: 0.0397 KA relative to UGCAUGU.

As to B18, the binding signal is 0.0214 KA relative to UGCAUGU. Next, B19: 0.0474 KA relative to UGCAUGU; B20: 0.0243 KA relative to UGCAUGU. Regarding B21, the binding signal was 0.0375 KA relative to UGCAUGU.
